Screening data as filed in PubChem BioAssay.
ST2 inh – blocks human ST2 binding to IL-33 | AlphaLISA ST2-Fc/biotin-IL-33 interaction, 1 h | inhibition, % for hits at 17 µM | hit rate 2.3% among 78,000; in the data active = inhibition above about 30%
Target sequence (Q01638 whole entry, looked up): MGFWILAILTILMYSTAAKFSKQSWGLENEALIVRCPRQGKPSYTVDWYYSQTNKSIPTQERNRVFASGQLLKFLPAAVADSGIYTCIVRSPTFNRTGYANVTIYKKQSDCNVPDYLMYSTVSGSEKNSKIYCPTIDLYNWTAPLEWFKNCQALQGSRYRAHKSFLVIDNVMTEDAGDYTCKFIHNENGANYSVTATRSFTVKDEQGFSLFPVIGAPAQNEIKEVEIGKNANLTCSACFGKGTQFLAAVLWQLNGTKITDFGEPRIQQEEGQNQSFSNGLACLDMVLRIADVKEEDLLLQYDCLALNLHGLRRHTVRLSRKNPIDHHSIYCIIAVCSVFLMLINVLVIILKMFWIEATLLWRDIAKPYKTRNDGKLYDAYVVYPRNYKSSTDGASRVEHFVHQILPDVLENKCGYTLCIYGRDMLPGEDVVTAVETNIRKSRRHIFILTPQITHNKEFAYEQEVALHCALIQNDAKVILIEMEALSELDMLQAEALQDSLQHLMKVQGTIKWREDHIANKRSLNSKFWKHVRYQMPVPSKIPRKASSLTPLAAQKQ
* = called active by the depositor; ! = repeats disagree. Many of the other results were omitted from the sample, so hits are more common in it than they were.

Screening Cc1ccsc1CN(C)Cc1ncccc1C(=O)O returned ST2 inh inactive.
For Cc1cc(C(=O)NCCC2CN(Cc3ccco3)CCO2)n[nH]1 (stereo not drawn) the results were ST2 inh inactive.
`Cc1cccc2oc(-c3ccc(N=Cc4cccc([N+](=O)[O-])c4O)cc3)nc12` gave ST2 inh inactive.
C/C(=C\CC/C(C)=C/COC1OC(CO)C(O)C(OC2OC(C)C(OC3OC(C)C(O)C(O)C3O)C(O)C2O)C1O)CC/C=C(\C)COC1OC(CO)C(O)C(OC2OC(C)C(OC3OC(C)C(O)C(O)C3O)C(O)C2O)C1O (stereo not drawn) was read as ST2 inh inactive.
O=C(C1CC1)N1CCc2cc(Br)cc(S(=O)(=O)NCc3cccnc3)c21 was read as ST2 inh inactive.
For COc1ccccc1N1CCN([C@H]2[C@@H]3OC[C@@H](O3)[C@@H](NCc3cnc4ccccc4c3)[C@@H]2O)CC1 the results were ST2 inh 30.0%*.
For c1c(CN2CCC(c3nnc4n3CCCCC4)CC2)nn2c1CNCC2 the results were ST2 inh inactive.
`Cc1cccc(/C=C2\N=C(c3ccccc3[N+](=O)[O-])OC2=O)c1` gave ST2 inh inactive.
`Cc1ccc(CCN2CC(C(=O)NCCCN3CCCC3=O)CC2=O)cc1` (stereo not drawn) gave ST2 inh inactive.
O=C(c1cccs1)N1CCN(c2ccc([N+](=O)[O-])cc2Cl)CC1 was read as ST2 inh inactive.
O=C(CSc1nc2c(c(=O)n1-c1ccc(Cl)cc1)SCC2)Nc1ccccc1 was read as ST2 inh inactive.
For Cc1ccc(Cl)cc1NC1=CC(=NS(=O)(=O)c2cccs2)c2ccccc2C1=O the results were ST2 inh 56.0%*.
`COc1cccc(NC(=O)CN2CCN(Cc3ccc(F)cc3Cl)S2(=O)=O)c1` gave ST2 inh inactive.
FC(F)(F)c1cccc2c(-c3cccc4c3CCNC4)ccnc12 was read as ST2 inh inactive.
For CN1CCN([C@@H]2[C@H](O)[C@H](CO)O[C@@H]2CNC(=O)Nc2cccc(Cl)c2)CC1 the results were ST2 inh inactive.
O=c1[nH]c(CN2CCCC2)nc2c1C1(CCCC1)Cc1ccccc1-2 was read as ST2 inh inactive.
CCNc1ncnc2sc3c(c12)CCCC3 was read as ST2 inh inactive.
c1ccc(Cn2cc(CNC3CSCCSC3)cn2)cc1 was read as ST2 inh inactive.
`Nc1ccnn1-c1ccccc1` gave ST2 inh inactive.
Screening CCCc1nc2nc[nH]n2c(=O)c1NC(=O)Nc1ccc(F)cc1F returned ST2 inh inactive.
Screening CCc1cccc(NC(=O)c2cc3cc4ccc(OC)cc4nc3o2)c1 returned ST2 inh inactive.
`COc1ccc(-c2noc([C@@H]3C[C@@H](O)CN3Cc3ccc(Cl)cc3)n2)cc1` gave ST2 inh inactive.
CC12CCC3C1C(c1c(cc(O)c(C(=O)c4ccccc4)c1O)O2)C3(C)C (stereo not drawn) was read as ST2 inh 31.0%*.
Screening O=C1NN(c2ccccc2)C(=O)/C1=C/c1ccccc1OCc1c(F)cccc1Cl returned ST2 inh 41.0%*.
COC(=O)C1=C(NC(=O)c2ccccc2Br)CCS1 was read as ST2 inh 31.0%*.
Screening Oc1cc(-c2nc3ccccc3s2)cc2c1OCCN(CCn1cccn1)C2 returned ST2 inh inactive.
Screening Cc1cccn2c(=O)c3cc(C(=O)Nc4ccccc4F)sc3nc12 returned ST2 inh 35.0%*.
Screening CCn1c(C2CCN(C(=O)CCc3cn[nH]c3)CC2)nn(C)c1=O returned ST2 inh inactive.
Screening Cc1cccc2oc(-c3cccc(N=Cc4cccc([N+](=O)[O-])c4O)c3)nc12 returned ST2 inh inactive.
`Cc1cccc(OCC(=O)Nc2sc3c(c2C#N)CCC3)c1C` gave ST2 inh inactive.
For O=C1C2C3CCC(C3)C2C(=O)N1c1ccc(F)c(Cl)c1 (stereo not drawn) the results were ST2 inh inactive.
For O=C(CCn1cc(Cl)cn1)N1CCCC(O)(CO)CC1 (stereo not drawn) the results were ST2 inh inactive.
For COc1cccc(C2CCCN2c2nccc(-c3cn(C)nc3C)n2)c1 (stereo not drawn) the results were ST2 inh inactive.
Screening CN(C)c1ccc(CN2CCc3c([nH]c4ccccc34)C2)cc1 returned ST2 inh 32.0%*.
